Measured values published in PubChem BioAssay.
Values joined by “and” are separate entries in the source; they are usually repeats but may differ in a detail not shown here. Equal entries are not always repeated. Active and inactive are the calls of the source. Unless noted, no rule for the calls is given here.

What was measured:
[1] = HepG2 liver cancer cell viability effects, profiling panel, resazurin fluorescence, 24 h, PK04 Diversity Set (AID 1172); settings: higher = more signal; also: test concentration not given here
[2] = basal S. cerevisiae growth modulation, no modifier, primary screen, OD600, strain BY4716, 24 h, basal condition (AID 1173); settings: OD600, 24 h, higher = more signal, called active from +8 up or from −8 down
[3] = MM1S myeloma cell viability, profiling panel, resazurin fluorescence, basal, 24 h, PK04 Diversity Set (AID 1174); settings: higher = more signal, called active from +8 up or from −8 down;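 also: MM1S multiple myeloma cell line; test concentration not given here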
[4] = target: Dihydroorotate dehydrogenase (quinone), mitochondrial (Plasmodium falciparum (isolate 3D7)) (UniProt Q08210); assay: PfDHODH enzyme inhibitors, primary screen, biochemical, C-terminal His tag, absorbance 600 nm (AID 1175); settings: DCIP absorbance 600 nm, higher = more signal, called active from +8 up or from −8 down;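 also: recombinant parasite enzyme with a five histidine tag at its C terminus; test concentration not given here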
[5] = S. cerevisiae RM11-1a growth modifiers, primary screen, strain RM11-1a, OD600, basal, 24 h (AID 1177); settings: OD600, 24 h, higher = more signal, called active from +8 up or from −8 down;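 also: cultures grown under basal conditions with no added stressor; test concentration not given here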
[6] = E. coli acrAB mutant growth effects, primary screen, E. coli filamentation inducers, strain DRC39, OD650, 24 h (AID 1178); settings: higher = more signal, called active from +8 up or from −8 down;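 also: growth measured as culture turbidity by optical density at 650 nm; test concentration not given here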
[7] = E. coli acrAB mutant growth effects, primary screen, E. coli filamentation inducers, strain DRC39, OD650, 48 h (AID 1179);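 also: screen aims at cell division blockers that make cells filament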; settings: E. coli DRC39 delta-acrAB growth, higher = more signal, called active from +8 up or from −8 down
[8] = RPMI8226 myeloma cell viability, profiling panel, resazurin fluorescence, basal, 24 h, PK04 Diversity Set (AID 1180); settings: higher = more signal;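 also: RPMI8826 multiple myeloma cell line at 5000 cells per well; test concentration not given here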
[9] = target: E3 ubiquitin-protein ligase XIAP (Homo sapiens) (UniProt P98170); assay: XIAP binders, primary screen, biophysical, small-molecule microarray, fluorescence 635 nm (AID 1181); settings: small-molecule microarray binding, higher = more signal;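 also: score merges 667 nm emission and signal to noise over triplicate slides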
[10] = P. aeruginosa biofilm formation inhibitors, primary screen, strain PAO1, LB-PBS medium, absorbance 600 nm (AID 1176); also: test concentration not given here; settings: P. aeruginosa PAO1 growth/biofilm, A600, 12 h; higher = more signal

Chain of E3 ubiquitin-protein ligase XIAP (Homo sapiens) (P98170 whole entry, looked up): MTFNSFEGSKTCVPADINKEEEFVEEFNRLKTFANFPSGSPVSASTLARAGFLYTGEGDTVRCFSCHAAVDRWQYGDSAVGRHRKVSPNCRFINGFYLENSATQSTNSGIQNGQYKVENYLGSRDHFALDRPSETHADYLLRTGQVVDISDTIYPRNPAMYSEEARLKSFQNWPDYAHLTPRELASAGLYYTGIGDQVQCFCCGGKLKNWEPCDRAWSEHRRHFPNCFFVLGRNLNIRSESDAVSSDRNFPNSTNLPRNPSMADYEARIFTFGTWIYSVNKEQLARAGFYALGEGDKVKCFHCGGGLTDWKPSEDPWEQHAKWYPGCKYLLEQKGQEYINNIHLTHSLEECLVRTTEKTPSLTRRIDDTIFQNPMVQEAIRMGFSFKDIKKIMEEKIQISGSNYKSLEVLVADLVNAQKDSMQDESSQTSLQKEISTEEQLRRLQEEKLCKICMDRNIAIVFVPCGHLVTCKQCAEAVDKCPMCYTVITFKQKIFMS
Chain of Dihydroorotate dehydrogenase (quinone), mitochondrial (Plasmodium falciparum (isolate 3D7)) (Q08210 whole entry, looked up): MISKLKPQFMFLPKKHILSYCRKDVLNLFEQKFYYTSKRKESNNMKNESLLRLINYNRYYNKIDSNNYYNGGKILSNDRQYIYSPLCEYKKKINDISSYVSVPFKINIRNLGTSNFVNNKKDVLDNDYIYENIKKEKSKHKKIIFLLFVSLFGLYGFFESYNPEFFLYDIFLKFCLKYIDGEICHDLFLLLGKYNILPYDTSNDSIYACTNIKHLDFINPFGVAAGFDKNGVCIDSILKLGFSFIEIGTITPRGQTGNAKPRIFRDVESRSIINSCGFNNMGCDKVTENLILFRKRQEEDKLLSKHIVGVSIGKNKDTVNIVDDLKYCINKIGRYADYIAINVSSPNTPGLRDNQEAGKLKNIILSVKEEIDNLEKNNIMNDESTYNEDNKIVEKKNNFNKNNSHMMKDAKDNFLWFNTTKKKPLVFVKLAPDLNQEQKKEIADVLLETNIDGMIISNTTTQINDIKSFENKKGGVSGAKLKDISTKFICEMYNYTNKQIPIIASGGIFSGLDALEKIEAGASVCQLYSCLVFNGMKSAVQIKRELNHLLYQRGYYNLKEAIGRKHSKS

SMILES	z-score [1]	z-score [2]	z-score [3]	composite z-score [4]	z-score [5]	z-score [6]	z-score [7]	z-score [8]	composite z-score [9]	z-score [10]
CO[C@@H]1COC(=O)[C@H](Cc2ccccc2)NC(=O)CC=C[C@@H](C)[C@H](OC)COC(=O)[C@@H](C)NC(=O)CC=C[C@H]1C	0.959 and 0.62	-1.78 (inactive) and -1.48 (inactive)	1.27 (inactive) and 0.921 (inactive)	-0.595 (inactive) and -0.614 (inactive)	-1.34 (inactive) and -1.08 (inactive)	0.357 (inactive) and 0.951 (inactive)	0.067 (inactive) and 0.74 (inactive)	1 and -0.289	-0.203 and -0.192	–
COc1ccc(COC(=O)NN=C2C[C@@H](O)[C@@H](O)[C@@H]3[C@@H]4C(=O)N(C(C)(C)C)C(=O)[C@@H]4CC[C@H]23)cc1	-0.947	-1.8 (inactive)	-0.18 (inactive)	-1.31 (inactive)	-1.94 (inactive)	-0.21 (inactive)	0.0442 (inactive)	-0.571	-0.0845	0.541 (inactive)
CO[C@H]1COC(=O)CC=C[C@@H](C)COC(=O)[C@H](CCSC)NC(=O)CC=C[C@@H]1C	-0.591 and 0.597	-0.92 (inactive) and -2.28 (inactive)	-0.473 (inactive) and 1.67 (inactive)	0.177 (inactive) and 0.0636 (inactive)	-0.177 (inactive) and -0.642 (inactive)	0.277 (inactive) and 0.719 (inactive)	-1.27 (inactive) and 0.0985 (inactive)	-0.0162 and 1	0.266 and 0.0623	0.0821 (inactive)
COC(=O)[C@H](C)NC(=O)CCC1CC(OC(=O)NCCc2ccc(F)cc2)CC2(CCCC(COC(=O)NCCCN3CCCC3=O)O2)O1 (some centres undefined)	-0.704	-0.343 (inactive)	0.951 (inactive)	0.322 (inactive)	0.492 (inactive)	-0.441 (inactive)	-0.367 (inactive)	0.315	-0.283	-0.977 (inactive)
